In article PMC4336329 (PLoS ONE, 2015):
Out of some 310,000 compounds screened, about 14,000 (4.5%) showed an effect of 50% or more. The effect is printed as a negative number. For the sample, strong results were picked, then their nearest neighbours and some compounds at random.

target: human ether-à-go-go-related gene (hERG) potassium channel (human, UniProt Q12809); assay: primary screen, population patch clamp on CHO cells stably expressing hERG; higher = less effect of the substance
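Note: peak tail current of the secondary pulse compared with the same well before compound.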

Sequence of human ether-à-go-go-related gene (hERG) potassium channel (Q12809 whole entry, looked up): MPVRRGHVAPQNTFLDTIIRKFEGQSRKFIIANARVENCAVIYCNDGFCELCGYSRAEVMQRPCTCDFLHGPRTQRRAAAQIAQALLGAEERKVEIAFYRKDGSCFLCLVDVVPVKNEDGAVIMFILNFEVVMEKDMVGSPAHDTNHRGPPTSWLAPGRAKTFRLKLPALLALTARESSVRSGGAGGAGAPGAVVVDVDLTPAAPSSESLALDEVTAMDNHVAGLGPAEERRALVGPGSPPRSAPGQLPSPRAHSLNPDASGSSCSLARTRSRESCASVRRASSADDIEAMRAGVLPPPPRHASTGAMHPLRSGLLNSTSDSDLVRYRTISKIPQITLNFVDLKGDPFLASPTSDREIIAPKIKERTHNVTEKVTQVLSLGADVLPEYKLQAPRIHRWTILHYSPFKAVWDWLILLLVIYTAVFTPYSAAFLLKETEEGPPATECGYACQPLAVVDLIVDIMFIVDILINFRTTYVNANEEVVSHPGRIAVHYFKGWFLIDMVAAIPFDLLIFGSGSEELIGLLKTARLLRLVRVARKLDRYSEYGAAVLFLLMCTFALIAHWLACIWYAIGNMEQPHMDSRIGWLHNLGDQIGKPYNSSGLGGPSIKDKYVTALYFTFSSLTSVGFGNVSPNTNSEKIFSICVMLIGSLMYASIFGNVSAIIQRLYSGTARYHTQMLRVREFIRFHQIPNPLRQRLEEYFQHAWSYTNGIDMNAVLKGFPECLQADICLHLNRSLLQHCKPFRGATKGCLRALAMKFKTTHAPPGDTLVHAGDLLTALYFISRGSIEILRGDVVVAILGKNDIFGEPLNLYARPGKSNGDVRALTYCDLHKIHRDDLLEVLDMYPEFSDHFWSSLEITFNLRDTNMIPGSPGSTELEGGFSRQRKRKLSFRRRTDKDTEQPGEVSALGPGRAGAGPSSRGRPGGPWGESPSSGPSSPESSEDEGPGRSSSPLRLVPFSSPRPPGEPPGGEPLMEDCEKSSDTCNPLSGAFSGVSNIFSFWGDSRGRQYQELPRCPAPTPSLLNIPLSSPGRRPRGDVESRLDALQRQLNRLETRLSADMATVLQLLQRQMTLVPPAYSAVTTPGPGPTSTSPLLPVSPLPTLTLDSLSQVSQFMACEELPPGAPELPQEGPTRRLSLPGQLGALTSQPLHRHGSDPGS

Structure (SMILES)	hERG current change (%, negative = inhibition) at 10uM
CC(C)C(=O)Nc1nc2cc3c(cc2s1)OCCO3	-4.59%
Cc1cc(=O)[nH]c(SCC(=O)NCCC2=CCCCC2)n1	28.2%
O=C(O)[C@H]1CCCC[C@H]1C(=O)Nc1ccc(Nc2ccccc2)cc1	4.15%
NS(=O)(=O)c1cccc(NC(=O)COC(=O)CCc2ccccc2)c1	17%
O=C(O)CC/C(=N\NC(=O)CNC(=O)c1ccc(F)cc1)c1ccccc1	9.42%
CC(=O)c1cc(CN2CCN(CCc3ccccc3)C(CCO)C2)cs1 (stereo not shown)	-54.4%
Nc1nc(Cl)cc(Sc2ccc(F)cc2)n1	7.51%
COc1cccc(/C=C/C(=O)Nc2ccccc2N2CCOCC2)c1	-15.4%
NC(=O)c1ccccc1NC(=O)Nc1ccccc1Cl	11.8%
O=C(c1ccc(CS(=O)Cc2ccc(Cl)cc2)o1)N1CCN(c2ccc(F)cc2)CC1 (stereo not shown)	-62.1%
CC(C)Oc1cccc(C(=O)C2CCCN(Cc3ccc(Oc4ncccn4)cc3)C2)c1 (stereo not shown)	-62.6%
COc1ccc(OC)c2[nH]c(=O)c(CCNS(=O)(=O)c3ccc(F)cc3)cc12	1.59%
Cc1nnc(NC(=O)CSc2nnc(CNC(=O)c3ccc(S(=O)(=O)N(C)C)cc3)o2)s1	22.6%
Cc1ccc(NC(=O)C2CCCN2C(=O)c2cccs2)cc1C (stereo not shown)	-25.5%
Cc1ccc(C(=O)CCC(=O)NCc2ccc(Cl)cc2)cc1	-8.52%
CC(C)CCN(C(=O)C1CSC2(C)CCC(=O)N12)c1c(N)n(Cc2ccccc2)c(=O)[nH]c1=O (stereo not shown)	6.21%
O=[N+]([O-])c1ccc(N2CCOCC2)cn1	15.4%
Cc1cc(Br)ccc1NC(=O)c1ccc(-n2cncn2)c([N+](=O)[O-])c1	12.3%
C=CCNC(=O)COC(=O)CCC(=O)c1cccs1	1.42%
COc1ccc(-c2cc(C3CCN(Cc4cccc(C(F)(F)F)c4)CC3)[nH]n2)cc1	-55.2%
O=C(NCCS(=O)(=O)N1CCN(c2ccc(F)cc2)CC1)C12CC3CC(CC(C3)C1)C2	-10.5%

Structure (SMILES)	hERG current change (%, negative = inhibition) at 10uM
O=C(OCc1c(F)cccc1Cl)c1cc([N+](=O)[O-])ccc1N1CCOCC1	3.43%
CCN(CC)S(=O)(=O)c1ccc2c(c1)oc(=O)n2CC(=O)N(C)C1CCCCC1	-11.9%
O=C(N=C1SC2CS(=O)(=O)CC2N1c1ccccc1F)C1CCCCC1 (stereo not shown)	8%
O=C(Nc1cccnc1)C1(c2ccccc2)CCCC1	4.11%
CC(C)CNC(=O)C1CCN(Cc2ccc(OCc3ccccc3)cc2)CC1.O=C(O)C(=O)O	-77.1%
COc1ccccc1CNc1ncnc2cc(OC)c(OC)cc12	-32%
CC(C)CC(=O)Nc1nnc(S(=O)(=O)N2CCCCCC2)s1	-15%
Cc1cc(C)nc(Nc2n[nH]c(C)n2)n1	16.4%
CCOC(=O)[C@@H]1[C@H]2COc3ccc(Br)cc3[C@H]2N2C(=O)N(c3ccc(Br)cc3)C(=O)[C@]12C	7.88%
CN(C)S(=O)(=O)N1CCN(C(=O)c2cccs2)CC1	7.17%
O=C(Nc1cccc([N+](=O)[O-])c1)C12CC3CC(C1)CC(n1cnc([N+](=O)[O-])n1)(C3)C2	-67.8%
COc1ccc(/C=N/NC(=O)c2cccc(NC(=O)c3ccccc3Cl)c2)cc1OC	-3.89%
COc1ccc(S(=O)(=O)N2CCc3ccccc32)cc1C(=O)O	-6.25%
N#Cc1c2c(c(Nc3ccccc3)n3c1nc1ccccc13)CCC2	19.5%
CCOC(=O)c1[nH]c2ccc(OC)cc2c1NC(=O)CN1CCc2ccccc2C1	-12.4%
COc1ccccc1N1CCN(C(=O)C(=O)c2c[nH]c3ccccc23)CC1	0.156%
COc1ccc(NC(=O)C(F)(F)F)cc1OC	15.1%
CCCCNC(=O)CCSc1ccc(C)cc1	-2.9%
Cc1c(CN2CCC(CO)(CCOc3ccccc3)CC2)c(=O)n(-c2ccccc2)n1C	-5.7%
CCOc1ccc(Cn2c(C)nc([N+](=O)[O-])c2SCC(O)CCl)cc1[N+](=O)[O-] (stereo not shown)	-68.2%
O=C(NC(=S)N1CCN(c2ccc([N+](=O)[O-])cc2)CC1)c1ccccc1	0.58%

Structure (SMILES)	hERG current change (%, negative = inhibition) at 10uM
COc1cccc(NC(=O)c2ccc[n+](C)c2)c1.[I-]	18.2%
C/C(=N\NC(=O)CCc1ccc(S(=O)(=O)N2CCOCC2)cc1)c1ccc(Br)cc1	6.98%
CCN(CC)CCCn1c2c(c(SCC(=O)Nc3nc4ccccc4s3)nc1=O)CCC2	-71.2%
O=C(O)CCC(=O)NCc1ccc(F)cc1	-7.12%
COc1ccc2c(c1)nc(SCC(O)c1ccccc1)n2C (stereo not shown)	-60.2%
O=C(NC1(C(=O)NC2CCCCC2)CCCCC1)c1ccccn1	2.56%
Cc1nn(-c2ccccc2)cc1/C=N/O	0.476%
CCCN1CCN(C(=O)C2CCN(c3nnc(C)c4c(C)n(-c5ccc(C)cc5)nc34)CC2)CC1	-32.3%
COc1ccc(-n2nc(C(=O)NCC(=O)NCc3ccccc3OC)c3ccccc3c2=O)cc1	-69.5%
Cc1cc(=O)oc2cc(OCC(=O)N3CCN(C(=O)C4COc5ccccc5O4)CC3)c(Cl)cc12 (stereo not shown)	-48%
COc1ccc(C)cc1NC(=O)CN1CCN(S(=O)(=O)c2ccc(Br)cc2)CC1	-30.5%
CN(C)C(=O)c1ccc(NC(=O)c2cccc(S(=O)(=O)N3CCCc4ccccc43)c2)cc1	-8.06%
CC(=O)N(c1ccccc1)C1SC(=O)N(c2ccccc2)C1=O (stereo not shown)	13.9%
CCC(C)NS(=O)(=O)c1ccc(F)c(C(=O)Nc2c(F)cc(F)cc2Br)c1 (stereo not shown)	-60.8%
O=C(Nc1cccc(-c2ccc(N3CCOCC3)nn2)c1)c1ccc(Cl)cc1	-3.12%
O=C(O)C(=O)O.c1ccc(-c2ccccc2OCCCN2CCCCC2)cc1	-74.6%
CCOc1ccc(CCNC(=O)COC(=O)Cc2ccc(F)cc2)cc1OCC	-26.6%
COCCOC(=O)/C(C#N)=C/c1cn(Cc2ccccc2)nc1-c1cccnc1	-67.1%
Nc1c2c(nc3sc4c(c13)CCCC4)CCCCC2	-6.3%
O=C(NCCc1nccs1)C1CCC(=O)N(CCc2ccc(Cl)cc2)C1 (stereo not shown)	-31.6%
CC(=O)c1ccc(N2Cc3ccccc3C2=NC(=O)c2cccs2)cc1	-20.6%

Structure (SMILES)	hERG current change (%, negative = inhibition) at 10uM
OCC1(CCc2ccccc2)CCN(Cc2cc(Cl)ccc2O)CC1	-49.5%
Cc1ccc(C(=O)Nc2cc3c(oc2=O)CCCC3=O)cc1	-2.47%
COc1ccccc1NC(=O)CCCN1C(=O)C2CC=CCC2C1=O (stereo not shown)	11.1%
COc1ccc(N2CCN(C(=O)c3ccccc3Br)CC2)c([N+](=O)[O-])c1	-65.5%
CCC(C)(C)NC(=O)C(c1ccc(OC)cc1)N(C(=O)CCC(=O)Nc1cc(C)on1)c1cccc(OC)c1 (stereo not shown)	1.47%
COc1ccc(OC)c(NC(=O)N2CCCC(C(=O)c3ccccc3OC)C2)c1 (stereo not shown)	5.87%
O=C(c1cccc(C(=O)N2CCN(c3ccc(F)cc3)CC2)c1)N1CCN(c2ccc(F)cc2)CC1	-72.5%
NC(=O)c1ccsc1NC(=O)COC(=O)c1ccc(Cl)c(N)c1	-3.1%
COc1ccc(CCNC(=O)c2ccc(-c3ccc([N+](=O)[O-])cc3Cl)o2)cc1	4.64%
Cc1ccc2sc(N(CCCN(C)C)C(=O)c3ccc(S(=O)(=O)N(C)C4CCCCC4)cc3)nc2c1C.Cl	-8.13%
Cc1ccc(CNC(=O)c2cc(-c3ccccc3)nn2CC2CC(c3cccc([N+](=O)[O-])c3)=NO2)cc1 (stereo not shown)	-8.09%
O=C(Cc1ccc(Cl)cc1)NCCc1c[nH]c2ccccc12	-19.8%
COc1cccc(CN2CCN(Cc3ccon3)CC2CCO)c1 (stereo not shown)	0.227%
O=C(COC(=O)CNC(=O)c1ccc(F)cc1)Nc1cccc(S(=O)(=O)N2CCCC2)c1	-12%
Cc1ccc(-n2c(SCC(=O)N3c4ccccc4Sc4ccccc43)nnc2-c2ccncc2)cc1	-3.06%
Cc1ccc(-c2nnc(SCC#CCOC(=O)c3cccs3)o2)cc1	14.3%
O=C(CCl)Nc1cccc(S(=O)(=O)NC2=NCCC2)c1	-0.632%
Cc1ccc2c(c1)cc(CN(CCc1ccccc1)C(=O)N1CCOCC1)c1nnnn12	-61.3%
CN(Cc1ccccc1)C(=O)CN(Cc1ccccc1)S(C)(=O)=O	-4.6%
